This note sets out measurements from a collection of fitness landscapes (doi:10.1126/science.1257360).

B1: PhoQ; a variant is named by its letters at X, in order, P23837 (parent)
chain: MKKLLRLFFPLSLRVRFLLATAAVVLVLSLAYGMVALIGYSVSFDKTTFRLLRGESNLFYTLAKWENNKLHVELPENIDKQSPTMTLIYDENGQLLWAQRDVPWLMKMIQPDWLKSNGFHEIEADVNDTSLLLSGDHSIQQQLQEVREDDDDAEMTHSVAVNVYPATSRMPKLTIVVVDTIPVELKSSYMVWSWFIYVLSANLLLVIPLLWVAAWWSLRPIEALAKEVRELEEHNRELLNPATTRELTSLVRNLNRLLKSERERYDKYRTTLTDLTHSLKTPLXXLQXXLRSLRSEKMSVSDAEPVMLEQISRISQQIGYYLHRASMRGGTLLSRELHPVAPLLDNLTSALNKVYQRKGVNISLDISPEISFVGEQNDFVEVMGNVLDNACKYCLEFVEISARQTDEHLYIVVEDDGPGIPLSKREVIFDRGQRVDTLRPGQGVGLAVAREITEQYEGKIVAGESMLGGARMEVIFGRQHSAPKDE

Whole data set: some 140,000 sequences, median “enrichment ratio after two sorts for PhoP signalling” near 0, cut for the highest 2% near 11. The sample as a whole holds a higher share of the highest values than the screen did.

This experiment covers variants of B1. Nature of the experiment: enrichment ratio after two sorts for PhoP signalling (ratio (wild type AVST 3.29)); higher = more functional. The following applies: with PhoP (E. coli).
In the case of AHKE, the enrichment ratio was no more than 0.25. For the variant PMIW, the enrichment ratio is no more than 0.25. RAKS: the enrichment ratio was no more than 0.25. As for VANQ, the enrichment ratio is no more than 0.25. In the case of IINC, the enrichment ratio was no more than 0.25.

Take VHNE: the enrichment ratio is no more than 0.25.

For SDFS, the enrichment ratio is no more than 0.25.

Turning to PMPC, the enrichment ratio is no more than 0.25. Then KFDS, with no more than 0.25.

As for YAQF, the enrichment ratio is no more than 0.25. As for EIRD, the enrichment ratio was no more than 0.25. With SSCL, the enrichment ratio was 18.7. Turning to SSWL, the enrichment ratio stood at 10.6. The result for SSNL reads 3.91.

With WSRR, the enrichment ratio was no more than 0.25. Turning to ELIY, the enrichment ratio was no more than 0.25. With KGHE, the enrichment ratio was no more than 0.25. With VIMF, the enrichment ratio is no more than 0.25.

For the variant FCHH, the enrichment ratio was no more than 0.25. The result for KCHH reads no more than 0.25. In the case of TTTS, the enrichment ratio worked out at 14.1. The result for CSTS reads no more than 0.25; that for TTHH, 11.8. With TTTC, the enrichment ratio was 5.52.

Turning to LTTS, the enrichment ratio was no more than 0.25. With YTHH, the enrichment ratio was no more than 0.25. Then KSHH, with no more than 0.25. Then TCHH, with 26.2; and YTTS, with no more than 0.25; and CTTS, with 16.8. Regarding SRLA, the enrichment ratio was no more than 0.25. For NNFT, the enrichment ratio was no more than 0.25.

Regarding PAYF, the enrichment ratio is no more than 0.25. The result for PHQG reads no more than 0.25; that for LARQ, no more than 0.25; that for VYWL, no more than 0.25. The result for HTSP reads no more than 0.25.

As to QDNG, the enrichment ratio is no more than 0.25. The result for PCTP reads no more than 0.25; that for KNRD, no more than 0.25; that for PYIP, no more than 0.25. As for SDAL, the enrichment ratio was no more than 0.25. Consider TCES, for which the enrichment ratio is no more than 0.25. With VDIK, the enrichment ratio was no more than 0.25. The result for KVYK reads no more than 0.25; that for HCSM, no more than 0.25. As for CLFG, the enrichment ratio was no more than 0.25. For the variant NIPT, the enrichment ratio was no more than 0.25. Then YTNH, with no more than 0.25; and YTTH, with no more than 0.25. For YTTK, the enrichment ratio is no more than 0.25. As to TTKH, the enrichment ratio was no more than 0.25.

Turning to LTNH, the enrichment ratio was no more than 0.25. Turning to TTNH, the enrichment ratio stood at 12.2. Regarding TTTK, the enrichment ratio is 16.7. In the case of KSTK, the enrichment ratio is no more than 0.25. Consider TTTH, for which the enrichment ratio amounted to 20.3. As for ENFF, the enrichment ratio is no more than 0.25. Turning to VSFD, the enrichment ratio turned out to be 0.544. For LAEF, the enrichment ratio was no more than 0.25. Take YEFI: the enrichment ratio is no more than 0.25. On to TRCW, for which the enrichment ratio was no more than 0.25.

For the variant YFRG, the enrichment ratio was no more than 0.25. Consider GFVM, for which the enrichment ratio is no more than 0.25. For the variant RLME, the enrichment ratio is no more than 0.25.

Turning to QHMY, the enrichment ratio was no more than 0.25.

For the variant LNCM, the enrichment ratio was no more than 0.25. The result for LECK reads 1.26; that for MECM, 36.6. For FECM, the enrichment ratio worked out at 5. On to TECK, for which the enrichment ratio came out at 4.11. As for DMCM, the enrichment ratio was no more than 0.25. For the variant MACM, the enrichment ratio is no more than 0.25. TECM: the enrichment ratio was 31.3. Then NECM, with 28.2. Regarding YWCM, the enrichment ratio was no more than 0.25.

As to FNCM, the enrichment ratio is 5.18. Take LECM: the enrichment ratio came out at 17.2.

Take QCSI: the enrichment ratio is no more than 0.25. Regarding QACK, the enrichment ratio is no more than 0.25.

Consider GTRW, for which the enrichment ratio was no more than 0.25.

For the variant TLVA, the enrichment ratio was no more than 0.25. With TYNL, the enrichment ratio was 3.68.

As to RPMT, the enrichment ratio is no more than 0.25.

Take HVPY: the enrichment ratio is no more than 0.25. Take WMTR: the enrichment ratio is no more than 0.25.

As to WIHI, the enrichment ratio was no more than 0.25. In the case of WFNQ, the enrichment ratio is no more than 0.25. Then HCCF, with no more than 0.25. As for TQGD, the enrichment ratio was determined as 2.92. TGWG: the enrichment ratio worked out at 5.4.

Turning to TQVC, the enrichment ratio was determined as 14.3. Consider KSWG, for which the enrichment ratio is no more than 0.25.

TQEG: the enrichment ratio is no more than 0.25. With TQWG, the enrichment ratio was determined as 18.3. In the case of TQVG, the enrichment ratio stood at 12.2.

For TQMD, the enrichment ratio came to 63. TQVA: the enrichment ratio stood at 3.07. For the variant TQED, the enrichment ratio was no more than 0.25. Regarding NQVC, the enrichment ratio is no more than 0.25. For WQVC, the enrichment ratio is no more than 0.25.

As for IQCQ, the enrichment ratio was no more than 0.25. Consider ACAH, for which the enrichment ratio was found to be 4.6.

Turning to GLLF, the enrichment ratio is 4.76.

As to NFMP, the enrichment ratio was no more than 0.25. On to LLRY, for which the enrichment ratio is no more than 0.25. For the variant VNTC, the enrichment ratio is no more than 0.25.

IRDH: the enrichment ratio was no more than 0.25. EIET: the enrichment ratio was no more than 0.25. As to MPTT, the enrichment ratio was no more than 0.25. On to KEKC, for which the enrichment ratio was no more than 0.25. For the variant VMIT, the enrichment ratio was no more than 0.25. In the case of TQVQ, the enrichment ratio is 13.8. As to IQMQ, the enrichment ratio is no more than 0.25. For the variant PVSG, the enrichment ratio is no more than 0.25. With TQSG, the enrichment ratio turned out to be 22.2.

For the variant WQVQ, the enrichment ratio is no more than 0.25. For the variant TQMQ, the enrichment ratio is 24.2. As for NVSG, the enrichment ratio is no more than 0.25. In the case of LAQG, the enrichment ratio was no more than 0.25. Turning to TQQG, the enrichment ratio stood at 16.8. For the variant IQVQ, the enrichment ratio was no more than 0.25. Regarding KSQG, the enrichment ratio is no more than 0.25. As for TQMI, the enrichment ratio worked out at 6.9. Consider GHDF, for which the enrichment ratio was no more than 0.25. As for PFFG, the enrichment ratio is no more than 0.25. Consider QSAN, for which the enrichment ratio was no more than 0.25.

Regarding HQRF, the enrichment ratio is no more than 0.25. Then YLKI, with no more than 0.25; and YYVE, with no more than 0.25.

For YDMW, the enrichment ratio was no more than 0.25.

As for QNMD, the enrichment ratio was no more than 0.25. Regarding TQAG, the enrichment ratio stood at 28.2.

Take TQMA: the enrichment ratio amounted to 12.7. The result for WQAG reads no more than 0.25; that for TQMV, 7.29. In the case of TQMG, the enrichment ratio was found to be 32.5. Regarding SQMA, the enrichment ratio worked out at 8.75. Consider NQMA, for which the enrichment ratio is no more than 0.25. As for TQQR, the enrichment ratio is no more than 0.25.

With KQAG, the enrichment ratio was no more than 0.25. With EPSH, the enrichment ratio was no more than 0.25. The result for CFVH reads no more than 0.25; that for RDRE, no more than 0.25; that for NQHC, no more than 0.25. For the variant RVAA, the enrichment ratio was no more than 0.25.

LDQA: the enrichment ratio was no more than 0.25. Regarding FQFN, the enrichment ratio is no more than 0.25. KQLN: the enrichment ratio was no more than 0.25. The result for TQLN reads 13.2. Take NVTN: the enrichment ratio was no more than 0.25. As for TQQN, the enrichment ratio worked out at 14.8. With NQFN, the enrichment ratio was no more than 0.25. Take TQTN: the enrichment ratio is 15.4.
